Experimental data: PubChem BioAssay (EPA / NIEHS)
Active and inactive are the calls of the source. Rule for the calls: active = hit-call score of the fitted dose curve at least 0.9, where 1 is the maximum; inactive = score below 0.9.

How the values were obtained:
Settings in all cases: mRNA level, 48 h; actives raise or lower the signal
[1] = read-out: Insulin Like Growth Factor 1 (IGF1), IGF1 (gene 3479); experiment: LTEA_HepaRG_IGF1: Life Technologies and Expression Analysis (LTEA) Assay for Insulin Like Growth Factor 1 (IGF1) using HepaRG (AID 2283506)
Procedure, shortened: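 Cells are thawed, plated and cultured 48 h, then exposed in duplicate to chemical (highest 100 uM, half-log steps, 0.5% DMSO) for another 48 h. Total RNA is analysed by Fluidigm qRT-PCR for IGF1 expression relative to vehicle.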

[2] = read-out: Intercellular Adhesion Molecule 1 (ICAM1), ICAM1 (gene 3383); experiment: LTEA_HepaRG_ICAM1: Life Technologies and Expression Analysis (LTEA) Assay for Intercellular Adhesion Molecule 1 (ICAM1) using HepaRG (AID 2283507)
Procedure, shortened: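 ICAM1 transcript levels measured by qRT-PCR, normalized to three housekeeping genes (ACTB, GAPDH, POLR2A), after 48 h chemical exposure of HepaRG cells. Duplicate eight-point half-log series from 100 uM in 0.5% DMSO; gain or loss fitted against vehicle.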

[3] = read-out: Insulin-like growth factor-binding protein 1 (IGFBP1), IGFBP1 (gene 3484); experiment: LTEA_HepaRG_IGFBP1: Life Technologies and Expression Analysis (LTEA) Assay for Insulin-like growth factor-binding protein 1 (IGFBP1) using HepaRG (AID 2283508)
Procedure, shortened: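 Read-out is qRT-PCR transcript level normalized to three housekeeping genes, fitted in both directions against 0.5% DMSO. Differentiated HepaRG cells received eight half-log concentrations (top 100 uM) in duplicate for 48 h in serum-free induction medium.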

[4] = read-out: Interleukin 6 (IL6), IL6 (gene 3569); experiment: LTEA_HepaRG_IL6: Life Technologies and Expression Analysis (LTEA) Assay for Interleukin 6 (IL6) using HepaRG (AID 2283509)
Procedure, shortened: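 Changes in IL6 mRNA, up or down relative to 0.5% DMSO controls, were derived from concentration-response curves in human HepaRG cells treated for 48 h at up to 100 uM, with ACTB, GAPDH and POLR2A as normalizers.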

[5] = read-out: Interleukin 6 Receptor (IL6R), IL6R (gene 3570); experiment: LTEA_HepaRG_IL6R: Life Technologies and Expression Analysis (LTEA) Assay for Interleukin 6 Receptor (IL6R) using HepaRG (AID 2283510);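 for AC50: differentiated human HepaRG liver cells in serum-free induction medium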
Procedure, shortened: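 Cells were thawed, plated and cultured 48 h, then medium was changed to serum-free induction medium. Chemicals were added in duplicate (100 uM top, half-log steps, 0.5% DMSO) for 48 h. Lysates were analyzed by qRT-PCR for IL6R expression.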

[6] = read-out: Potassium channel subfamily K member 1 (KCNK1), KCNK1 (gene 3775); experiment: LTEA_HepaRG_KCNK1: Life Technologies and Expression Analysis (LTEA) Assay for Potassium channel subfamily K member 1 (KCNK1) using HepaRG (AID 2283511)
Procedure, shortened: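 Human HepaRG cultures receive test chemicals for 48 h in 0.5% DMSO, top concentration 100 uM with half-log dilutions. Induction or suppression of KCNK1 mRNA relative to DMSO is derived by bidirectional fitting of qRT-PCR data.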

[7] = read-out: Keratin 19 (KRT19), KRT19 (gene 3880); experiment: LTEA_HepaRG_KRT19: Life Technologies and Expression Analysis (LTEA) Assay for Keratin 19 (KRT19) using HepaRG (AID 2283512)
Procedure, shortened: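 KRT19 transcript measured by TaqMan qRT-PCR, referenced to three housekeeping genes, after HepaRG cells received test chemicals for 48 h. Eight half-log concentrations, top 100 uM, 0.5% DMSO vehicle; increases and decreases both fitted.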

[8] = read-out: JUN Transcription Factor, JUN (gene 3725); experiment: LTEA_HepaRG_JUN: Life Technologies and Expression Analysis (LTEA) Assay for JUN Transcription Factor using HepaRG (AID 2283513)
Procedure, shortened: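 Read-out is JUN transcript level by TaqMan qRT-PCR, normalized to ACTB, GAPDH and POLR2A, after 48 h chemical treatment of HepaRG cells. Concentration-response spanned eight half-log points up to 100 uM in 0.5% DMSO.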

[9] = read-out: Lipase C (LIPC), LIPC (gene 3990); experiment: LTEA_HepaRG_LIPC: Life Technologies and Expression Analysis (LTEA) Assay for Lipase C (LIPC) using HepaRG (AID 2283514)
Procedure, shortened: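 In this multiplexed gene-expression screen, human HepaRG cultures received test chemicals for 48 h across eight concentrations with 100 uM highest, in duplicate. Values reflect LIPC mRNA induction or suppression versus DMSO vehicle, from normalized qRT-PCR.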

[10] = read-out: Lipoprotein lipase (LPL), LPL (gene 4023); experiment: LTEA_HepaRG_LPL: Life Technologies and Expression Analysis (LTEA) Assay for Lipoprotein lipase (LPL) using HepaRG (AID 2283515)
Procedure, shortened: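 Concentration-response testing used half-log steps from 100 uM in 0.5% DMSO on human HepaRG cells, 48 h, duplicate wells. Phenobarbital 1 mM served as induction control; LPL mRNA was normalized to ACTB, GAPDH, POLR2A.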

Measured: AC50

Oc1ccc(Cl)cc1Cl
inactive: all assays above

C=CC(=O)NCNC(=O)C=C
active: [1] 50 µM
not listed: [4] | [10]
inactive: all other assays above

Cc1cc2c3c(c1)C(c1ccccc1)=N[C@@H](NC(=O)c1ccncc1)C(=O)N3CC2
active: [1] 39.3 µM | [8] 50 µM | [9] 34.9 µM | [10] 21.1 µM
inactive: all other assays above

CCCN(CCC)N=O
not listed: [10]
inactive: all other assays above

Cc1cc(O)ccc1Cl
inactive: all assays above

O=C(NC(=O)c1c(F)cccc1F)Nc1cc(Cl)c(OC(F)(F)C(F)F)c(Cl)c1
active: [9] 50 µM
not listed: [10]
inactive: all other assays above

CCCCCCCCCC[N+](C)(C)CCCCCCCCCC
inactive: [5] | [7] | [9]
active: [1] 67.7 µM | [2] 94.5 µM | [3] 81.6 µM | [4] 78.3 µM | [8] 90.5 µM | [10] 88.7 µM

Cc1cc(-c2ccc(N)c(C)c2)ccc1N
active: [7] 30.8 µM
not listed: [10]
inactive: all other assays above

c1cc2ccc3cccc4ccc(c1)c2c34
not listed: [4] | [10]
inactive: all other assays above

C[C@]12CCC(=O)C=C1CC[C@@H]1[C@@H]2CC[C@@]2(C)[C@H]1CC[C@]2(C)O
active: [1] 11.3 µM | [9] 81.7 µM
not listed: [4] | [10]
inactive: all other assays above

Clc1ccc(Cl)cc1
not listed: [4] | [10]
inactive: all other assays above

O=C(NC(=O)c1cc(F)c(F)cc1Cl)Nc1cc(F)ccc1N1CCC(C(=O)O)CC1
not listed: [10]
inactive: all other assays above

CC(C)(O)C(=O)Nc1ccc([N+](=O)[O-])c(C(F)(F)F)c1
active: [1] 0.0443 µM | [2] 0.0402 µM | [3] 0.0432 µM | [6] 0.052 µM | [8] 0.0328 µM | [9] 0.0399 µM
inactive: [4] | [5] | [7]

ClC1=C(Cl)[C@]2(Cl)[C@@H]3[C@@H](Cl)[C@H]4O[C@H]4[C@@H]3C1(Cl)C2(Cl)Cl
active: [1] 5.01 µM
not listed: [8]
inactive: all other assays above

CCSC(=O)N(CC)C1CCCCC1
inactive: all assays above

ClC1=C(Cl)[C@]2(Cl)[C@@H]3[C@H]4C[C@H]([C@@H]5O[C@H]45)[C@@H]3[C@@]1(Cl)C2(Cl)Cl
active: [1] 5.52 µM | [2] 9.92 µM | [5] 9.92 µM | [9] 50 µM
inactive: all other assays above

COS(=O)(=O)OC
not listed: [10]
inactive: all other assays above

c1ccc(-c2ccccc2)cc1
not listed: [4] | [10]
inactive: all other assays above

O=S(=O)(O)C(F)(F)C(F)(F)C(F)(F)C(F)(F)C(F)(F)C(F)(F)F
not listed: [10]
inactive: all other assays above

CCC(=O)O[C@H]1CC[C@H]2[C@@H]3CCC4=CC(=O)CC[C@]4(C)[C@H]3CC[C@]12C
active: [4] 33.1 µM
not listed: [10]
inactive: all other assays above

CCCCCCOC(=O)c1ccccc1C(=O)OCCCCCC
not listed: [4] | [10]
inactive: all other assays above

CC(C)C(=O)OCC(C)(C)C(OC(=O)C(C)C)C(C)C (configuration not stated)
not listed: [10]
inactive: all other assays above

N#Cc1ccc(N(CC(N)=O)CC(F)(F)F)cc1C(F)(F)F
inactive: all assays above

Clc1ccc(C(c2ccccc2Cl)C(Cl)(Cl)Cl)cc1 (configuration not stated)
active: [1] 31.3 µM | [7] 20.4 µM | [9] 84.4 µM
not listed: [10]
inactive: all other assays above

O=C(O)C(F)(F)C(F)(F)C(F)(F)C(F)(F)C(F)(F)F
inactive: all assays above

COc1ccc(O)c(C(C)(C)C)c1
not listed: [10]
inactive: all other assays above

O=C(N[C@H]1CN2CCC1CC2)c1cc2ccoc2cn1
not listed: [4] | [10]
inactive: all other assays above

Nc1ccc(-c2ccc(N)cc2)cc1
inactive: all assays above

Clc1ccc(C(Cl)(Cl)Cl)cc1
not listed: [4] | [10]
inactive: all other assays above

C1CC2OC2CC1C1CO1 (configuration not stated)
not listed: [4] | [10]
inactive: all other assays above

Cc1cccc(C)c1N
not listed: [10]
inactive: all other assays above

NS(=O)(=O)C(F)(F)C(F)(F)C(F)(F)C(F)(F)C(F)(F)C(F)(F)C(F)(F)C(F)(F)F
active: [1] 22.3 µM | [3] 21.6 µM | [4] 38.9 µM | [5] 30.2 µM | [7] 23.4 µM | [8] 37.2 µM | [9] 15.8 µM
inactive: [2] | [6]
